# PubChem BioAssay (Tox21)
# Inconclusive results are not listed. Active and inactive are the calls of the source. The call rests on the fitted dose curve; in most records, active means well fitted cell-killing curve with a large enough effect in the repeat runs; inconclusive means weak or mixed curves, or effect the other way; inactive means flat fitted curve, though single readings scatter.
# Assay: qHTS assay to identify small molecule agonists of the sonic hedgehog signaling (Shh) pathway - cell viability counter screen (AID 1259366); further: nearly all actives have a fitted effect of over 50% in size
# Details: NIH/3T3 Gli1-Luc viability, CellTiter-Fluor, 24 h; series mostly up to 92.4 µM
# Text: National Center for Advancing Translational Sciences [NCATS]
# NIH Chemical Genomics Center [NCGC]
# U.S. Environmental Protection Agency [EPA]
# National Institutes of Environmental Health Sciences [NIEHS]
# National Toxicology Program [NTP]
# U.S. Food and Drug Administration [FDA]
# The sonic hedgehog (Shh) pathway is essential for normal embryonic development. Dysregulation of the Shh pathway can cause severe developmental defects in organs. Therefore chemicals that interfere with the pathway are potential developmental toxicants. A cell line designated 3T3Gli1-Luc (DMB/OARSA/CFSAN/FDA, Laurel, MD), a NIH/3T3 derived clone containing stably integrated Gli1-Luc reporter is used to detect chemical interference of the Shh pathway, by changes in the expression of the firefly Luc gene under the control of the Gli1 transcriptional response element. This cell line was used to screen Tox21 libraries for identifying and prioritizing the potential developmental toxicants that interfere Shh pathway. The cytotoxicity of the compounds was tested in parallel by measuring the cell viability using CellTiter-Fluor assay system (Promega, Madison, WI) in the same wells.
# Tox21 Assay Protocol Summary:
# 3T3 Gli1-Luc cells were dispensed at 2,000 per well in 5uL of culture medium into white solid bottom 1536-well plates (Greiner Bio-One, Monroe, NC) using a Multidrop Combi (Thermo Scientific, Waltham, MA) dispenser. The assay plates were incubated at 37 C and 5% CO2 for 4hr, and then 23nL of compounds dissolved in DMSO and positive control were transferred using a Pintool station (Wako, San Diego, CA). The assay plates were incubated at 37C and 5% CO2 for 24hr. For viability read, after 23hr of compound treatment, 1uL of CellTiter-Fluor reagent (Promega Corporation, Madison, WI) was added to each well of the assay plates using Flying Reagent Dispenser (FRD, Aurora Discovery, San Diego, CA) and incubated the assay plates at 37C for 1hr. The fluorescence signal was quantified using a ViewLux plate reader (Perkin Elmer, Shelton, CT).
# On the % scale 0 is the no-effect control and ±100 the full control effect.
Structure (SMILES),outcome,"viability change, negative = cytotoxic"
CO/N=C(/C(=O)N[C@@H]1C(=O)N2C(C(=O)[O-])=C(C[n+]3ccn4ncccc43)CS[C@H]12)c1nsc(N)n1,inactive,–
CC(C)(C)NC[C@H](O)COc1cccc2c1CCCC2=O,inactive,–
CCCCCC/C=C/C(=O)OC,inactive,–
CC1=C(C(=O)O)N2C(=O)[C@@H](NC(=O)[C@H](N)C3=CCC=CC3)[C@H]2SC1,inactive,–
O=C1OCCO1,inactive,–
Cn1c(=O)c2[nH]c(Br)nc2n(C)c1=O,inactive,–
c1ccc2cnccc2c1,inactive,–
c1ccc2c(CC3=NCCN3)cccc2c1,inactive,–
CC1(C)Oc2ccc(C#N)cc2[C@@H](N2CCCC2=O)[C@@H]1O,inactive,–
CC(=O)CC(=O)OC(C)(C)C,inactive,–
Cc1ccccc1C(N)=O,inactive,–
COc1ccc2c(c1)c1c3n2CCN(C)C3=NCC1,inactive,–
CC(=O)CC(=O)Nc1ccc(C)cc1C,inactive,–
CCOc1cccc(N)c1,inactive,–
CCCC(=O)OC/C=C(\C)CCC=C(C)C,inactive,–
CO[C@@]1(NC(=O)Cc2cccs2)C(=O)N2C(C(=O)O)=C(COC(N)=O)CS[C@@H]21,inactive,–
CN(C)CC/C=C1/c2ccccc2COc2ccc(CC(=O)O)cc21,inactive,–
Cc1cc(C)c(C(=O)O)c(C)c1,inactive,–
CCC(C)OC(C)CC (stereo not given),inactive,–
O=C(O)CSCC(=O)NC1CCSC1=O (stereo not given),inactive,–

Structure (SMILES),outcome,"viability change, negative = cytotoxic"
CN(C)CCOC(=O)C(c1ccccc1)C1(O)CCCC1 (stereo not given),inactive,–
c1ccc(-c2nn[nH]n2)cc1,inactive,–
CC(C)COC(=O)c1ccccc1,inactive,–
O=C(Cn1ccnc1[N+](=O)[O-])NCc1ccccc1,inactive,–
CCn1cc(C(=O)O)c(=O)c2cnc(N3CCCC3)nc21,–,-0.379% [at 8.39 µM] (inactive)
COc1c2occc2c(OC)c2c(=O)cc(C)oc12,inactive,–
CC(=O)OC1CCCCC1C(C)(C)C (stereo not given),inactive,–
CCC(C)C(C)=O (stereo not given),inactive,–
CCCCCc1cccc(=O)o1,inactive,–
C/C(=C1\CCOC(=O)S1)N(C=O)Cc1cnc(C)nc1N,inactive,–
Cc1c(NC(=O)c2cccnc2)c(=O)n(-c2ccccc2)n1C,inactive,–
C=CC(=O)CCCCC,inactive,–
CCCC(=O)OCCC(C)CCC=C(C)C (stereo not given),inactive,–
N#CCC(=O)NN,inactive,–
CC(CO)(CO)CO,inactive,–
Nc1nnnn1-c1ccccc1,inactive,–
OCCN1CCOCC1,inactive,–
CC(=O)CCc1ccc(OC(C)=O)cc1,inactive,–
COC(=O)/C=C\C(=O)O,inactive,–
COc1ccc(CCO)cc1,inactive,–
